Pol eta inh: qHTS for Inhibitors of Polymerase Eta; recombinant Pol eta, fluorescent DNA replication assay; DNA polymerase eta (Homo sapiens), Q9Y253; hit rate 1.2% among 390,000; Potency, µM (series often up to 114 µM), for inactives: at the top dose activity change, negative = inhibition, hits mostly inhibitors; further: potency means the concentration at half of the fitted maximal effect; on the % scale 0 is the no-effect control and ±100 the full control effect
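Pol eta at 10 nM preincubated with compounds 15 min at room temperature; reaction started with fluorescent substrate (50 nM final) and read kinetically at 0 and 10 min.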
GLS inhibitor: qHTS for Inhibitors of Glutaminase (GLS) | hit rate 0.21% among 410,000 | Glutaminase kidney isoform, mitochondrial (Homo sapiens), O94925 | GLS enzymatic activity, qHTS titration | AID 624170, 2012 | Potency, µM (highest dose often 45.5 µM), inactives show top-dose activity change, negative = inhibition, usual class: inhibitors; further: potency means the concentration at half of the fitted maximal effect; on the % scale 0 is the no-effect control and ±100 the full control effect
Target sequence (O94925 whole entry, looked up, canonical isoform): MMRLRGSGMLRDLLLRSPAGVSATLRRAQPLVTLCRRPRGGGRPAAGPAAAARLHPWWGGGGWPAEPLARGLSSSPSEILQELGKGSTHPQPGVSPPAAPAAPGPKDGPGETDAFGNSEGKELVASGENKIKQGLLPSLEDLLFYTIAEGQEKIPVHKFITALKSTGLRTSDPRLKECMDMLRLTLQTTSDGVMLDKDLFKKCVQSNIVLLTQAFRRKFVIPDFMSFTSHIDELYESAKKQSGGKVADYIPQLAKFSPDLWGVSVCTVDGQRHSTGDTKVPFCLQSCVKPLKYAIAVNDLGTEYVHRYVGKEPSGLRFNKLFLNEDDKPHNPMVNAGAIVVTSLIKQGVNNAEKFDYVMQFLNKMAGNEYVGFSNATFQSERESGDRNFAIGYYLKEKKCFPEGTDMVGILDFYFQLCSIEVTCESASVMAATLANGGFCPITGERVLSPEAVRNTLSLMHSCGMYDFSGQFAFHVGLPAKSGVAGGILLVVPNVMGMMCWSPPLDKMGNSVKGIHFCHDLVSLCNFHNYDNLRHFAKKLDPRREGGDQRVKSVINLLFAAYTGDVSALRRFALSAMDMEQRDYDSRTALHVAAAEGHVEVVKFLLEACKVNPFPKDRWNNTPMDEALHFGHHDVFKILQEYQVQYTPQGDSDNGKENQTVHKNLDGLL
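Enzyme dispensed in phosphate buffer (45 mM, pH 8.2, 0.02% Tween-20), compounds pinned in, then 1 mM L-glutamine solution and the glutamate oxidase–HRP–Amplex Red mix added; fluorescence read immediately and again after 30 min at room temperature.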
POLI inh: qHTS for Inhibitors of Polymerase Iota; Potency, µM (titrated, usually from 115 µM), without a hit: at the highest dose activity, negative = inhibition, hits mostly inhibitors; hit rate 1% among 390,000; Pol iota fluorescent replication assay, 10 min; DNA polymerase iota (Homo sapiens), Q9UNA4; further: potency means the concentration at half of the fitted maximal effect
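Fluorescent replication assay read twice, at 0 min and 10 min after adding 50 nM (final) substrate. Enzyme (10 nM) and compounds were first incubated 15 min at room temperature; enzyme-free buffer wells were negative controls.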
POLK inh: qHTS for Inhibitors of Polymerase Kappa | Potency, µM (doses to about 107 µM), without a hit: top-dose activity, negative = inhibition, most hits filed as inhibitors | purified Pol kappa, fluorescent DNA synthesis assay, 10 min | DNA polymerase kappa (Homo sapiens), Q9UBT6 | AID 588579, 2011 | hit rate 0.53% among 400,000; further: potency means the concentration at half of the fitted maximal effect; on the % scale 0 is the no-effect control and ±100 the full control effect
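Inhibition of 10 nM Pol kappa is measured by a fluorescent read-out at 0 and 10 min following addition of 50 nM substrate (final), with a 15-min room-temperature compound preincubation.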
Pol beta inh-1: qHTS Assay for Inhibitors of DNA Polymerase Beta; P06746; Potency, µM (titrated, usually from 114 µM), without a hit: at the highest dose activity change, negative = inhibition, actives largely listed as inhibitors; Pol beta primer extension/strand displacement, fluorescence kinetic; hit rate 1.3% among 340,000; AID 485314, 2010; further: potency means the concentration at half of the fitted maximal effect; on the % scale 0 is the no-effect control and ±100 the full control effect
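Values derive from four-parameter Hill fits of normalized kinetic data: reads at 0 and 10 min following addition of 50 nM substrate to 10 nM Pol beta preincubated 15 min with compound.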
GCN5L2 inh: qHTS Assay for Inhibitors of GCN5L2; Histone acetyltransferase KAT2A (Homo sapiens), Q92830; GCN5L2 HAT assay, ThioGlo1 CoA-SH fluorescence; Potency, µM (doses to about 58.9 µM), without a hit: at the top dose activity change, negative = inhibition, actives largely listed as inhibitors; hit rate 0.21% among 390,000; AID 504327, 2011; further: potency means the concentration at half of the fitted maximal effect; on the % scale 0 is the no-effect control and ±100 the full control effect
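GCN5L2 (20nM final) in 50mM HEPES, 0.1mM EDTA pH 7.5, 0.01% Tween-20 was preincubated 15 min at room temperature with compound, then given ThioGlo1 (50uM), H3(1-25) peptide (75uM) and acetyl-CoA (70uM); CoA-thiol fluorescence (Ex340/Em540) was read at 0 and 20 min.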
Pol beta inh-2: Inhibitors of DNA Polymerase Beta: Hit validation; hit rate 87% among 250; shares compounds with Pol beta inh-1; Potency, µM, most hits filed as inhibitors; Pol beta primer extension/strand displacement, fluorescence kinetic; calls by dose curve; further: potency means the concentration at half of the fitted maximal effect
Klenow counter: Inhibitors of DNA Polymerase Beta: Hit Validation in Klenow Fragment Assay | AID 540300, 2011 | shares compounds with Pol beta inh-1 | Klenow exo- polymerase counter-screen, fluorescent DNA substrate | activity change, negative = inhibition, % at 57.1 µM | 250 tested, under 10 active
HIV RT counter: Inhibitors of DNA Polymerase Beta: Hit Validation in HIV-RT Assay; shares compounds with Pol beta inh-1; HIV-1 RT polymerase activity, counter-screen; activity % (negative = inhibition, positive = activation), % at 57.1 µM; 250 tested, under 10 active; AID 540301, 2011
POLB inh gel: Inhibitors of DNA Polymerase Beta: Hit Validation in Radiolabeled Extension Assay; shares compounds with Pol beta inh-1; radiolabeled primer extension gel assay, phosphorimager; inhibition, % at 10 µM; hit rate 91% among 110;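 active means inhibition at 10 µM of 30% or more; inconclusive means no clear call, values can overlap the other calls; inactive means inhibition at 10 µM under 30%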
An asterisk follows results filed as active; [ ] = another dose, or the depositor's remark. Hits are enriched below; roughly 2.4% of the tested compounds scored in any of these assays. Unless noted, the call rests on the fitted dose curve; in most records, active means well fitted curve in the direction sought with a large enough effect; inconclusive means small, poorly fitted or top-dose-only effect, or another doubt; inactive means no such curve, though single readings can be large; an effect the other way counts as inactive or inconclusive.

CN1[C@@H]2CCC[C@@H]1CC(NC(=O)c1nn(C)c3ccccc13)C2 (stereo not given in full) was read as GLS inhibitor 23.3%.
Cc1cc(C)nc(NS(=O)(=O)c2ccc(N=Cc3c(C)[nH]n(-c4ccccc4)c3=O)cc2)n1 was read as Pol eta inh -8.4%, GLS inhibitor inconclusive, POLI inh 106.6%, POLK inh -3.2%, Pol beta inh-1 -0.7% and GCN5L2 inh 28.6%.
For CCCCC(F)(F)[C@@]1(O)CC[C@H]2[C@H](CC(=O)[C@@H]2CCCCCCC(=O)O)O1 the results were GLS inhibitor -11.3%.
Screening COCCNc1ncnc2ccc(-c3ccoc3)cc12 returned POLK inh -8.7%[60.1 µM] and GCN5L2 inh inconclusive.
For CCn1c(=NC(=O)c2ccc(N3C(=O)CCC3=O)cc2)sc2c(OC)ccc(OC)c21 the results were Pol eta inh inconclusive, GLS inhibitor -12.2%, POLI inh 15.8µM*, POLK inh inconclusive, Pol beta inh-1 10µM*, GCN5L2 inh -19.5%, Pol beta inh-2 inconclusive, Klenow counter -32.8, HIV RT counter 56.6 and POLB inh gel 98.3*.
For CC(=O)Oc1ccc(C(=O)O)cc1OC(C)=O the results were Pol eta inh -10.5%, GLS inhibitor 34.3%, POLI inh -11.5%, POLK inh 4.2%, Pol beta inh-1 7.5% and GCN5L2 inh 0.4%.
CCN1C(=NCc2cccc(Cl)c2)N[C@@H](c2cccc(C(F)(F)F)c2)C(C(=O)OC)=C1C was read as POLI inh inconclusive and POLK inh -14.6%.
For COC(=O)c1ccc(CSc2nc3scc(-c4cccs4)c3c(=O)[nH]2)o1 the results were Pol eta inh inconclusive, GLS inhibitor -2.6%, POLI inh inconclusive, POLK inh inconclusive, Pol beta inh-1 20µM*, GCN5L2 inh -18.9%, Pol beta inh-2 31.6*, Klenow counter -9.0, HIV RT counter 21.7 and POLB inh gel 97.8*.
Screening Cc1cc(C(F)(F)F)c(C#N)c(SCC(=O)Nc2nc3cc(Br)ccc3s2)n1 returned Pol eta inh -14.5%, GLS inhibitor 4.4%, POLI inh 18.9%, POLK inh -19.3%, Pol beta inh-1 inconclusive and GCN5L2 inh inconclusive.
CN(C)c1ncc2nc(-c3ccc(Cl)cc3)c(=O)n(C3CC3)c2n1 was read as POLK inh -3.1%[60.1 µM] and GCN5L2 inh -21.2%.
Screening Nc1ccc(-c2cc3ccccc3[nH]2)cc1 returned POLI inh 29.3% and POLK inh -14.3%.
`CCOC(=O)Cc1csc(NC(=O)c2sc3nc4ccc(CC)cc4cc3c2N)n1` gave Pol eta inh inconclusive, GLS inhibitor -10.7%, POLI inh 79.4µM*, POLK inh -8.9%, Pol beta inh-1 5.62µM*, GCN5L2 inh -17.8%, Pol beta inh-2 28.2*, Klenow counter -1.5, HIV RT counter 11.4 and POLB inh gel 84.5*.
Screening Cc1cccc(-c2c3c(=O)n(C)c(=O)n(C)c3c3c(C)nc4ccccc4n23)c1 returned Pol eta inh -6.2%, GLS inhibitor -1.0%, POLI inh inconclusive, POLK inh -8.8%, Pol beta inh-1 8.6% and GCN5L2 inh 1.9%.
For O=C(OCc1cc(=O)n2c(n1)sc1ccccc12)c1ccc2c(=O)n3c(nc2c1)CCC3 the results were Pol eta inh inconclusive, GLS inhibitor -27.1%, POLI inh inconclusive, POLK inh inconclusive, Pol beta inh-1 10µM*, GCN5L2 inh -22.1%, Pol beta inh-2 12.6*, Klenow counter -17.2 and HIV RT counter 26.8.
CCCCN(C)C(=O)c1cc2cc3ccc(OC)cc3nc2s1 was read as Pol eta inh -9.1%, GLS inhibitor -7.7%, POLI inh -7.1%, POLK inh -10.0%, Pol beta inh-1 -1.5% and GCN5L2 inh -5.6%.
Screening COc1ccccc1-c1nnc2n1N=C(c1ccc(O)c(O)c1)CS2 returned Pol eta inh 8.91µM*, GLS inhibitor -28.6%, POLI inh 12.6µM*, POLK inh 25.1µM*, Pol beta inh-1 3.98µM*, GCN5L2 inh 56.9%, Pol beta inh-2 25.1*, Klenow counter -21.7, HIV RT counter -14.5 and POLB inh gel 36.9*.
Cc1cc(-c2nc3c4c5c(sc4[nH]c(=O)n3n2)CCC5)c(C)o1 was read as Pol eta inh 12.6µM*, GLS inhibitor 152.4%, POLI inh 12.6µM*, POLK inh inconclusive, Pol beta inh-1 3.55µM*, GCN5L2 inh inconclusive, Pol beta inh-2 31.6*, Klenow counter -16.5, HIV RT counter 27.4 and POLB inh gel 22.6.
`O=[N+]([O-])c1ccccc1-c1ccc(/C=N/n2cnnc2)o1` gave Pol eta inh 4.9%, GLS inhibitor -4.2%, POLI inh -5.4%[58.9 µM], POLK inh -3.6%, Pol beta inh-1 8.4% and GCN5L2 inh 37.9%.
`CC1N(C)c2cc(NC(=O)c3ccco3)ccc2C1(C)C` (stereo not given) gave Pol eta inh inconclusive, GLS inhibitor 34.7%, POLI inh inconclusive, POLK inh inconclusive, Pol beta inh-1 20µM*, GCN5L2 inh -4.5%, Pol beta inh-2 inconclusive, Klenow counter -36.4 and HIV RT counter -8.4.

Assay outcomes from PubChem.
